Compound activity as filed in PubChem.
Hits are enriched below; roughly 2.6% of the tested compounds scored in any of these assays.
NFkB binder – NF-kappa-B p105 (human) binding | P19838 | calls only | 1.3% of 17,000 active | Small molecule microarray, anti-His fluorescence binding;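 active means spot fluorescence over background significantly raised, with a chance value under 7% in all four replicate spots of the compound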;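 further: probe protein is his-tagged human p50 processed subunit at 1 µg/ml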
mut p53 react – mutant p53 pathway reactivation; activation, % at 9.98 µM; SW480 PUMA-promoter luciferase; 1.5% of 28,000 active; in the data active means activation above about 52%
STAT3 binder – binders of human STAT3; P40763; 0.2% of 17,000 active; AID 624138; Small molecule microarray, His-STAT3 binding, anti-His fluorescence; calls only;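 active means compounds whose four printed spots each show fluorescence over background unusually high for their array block, chance value under 7%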
Target sequence (P40763 whole entry, looked up): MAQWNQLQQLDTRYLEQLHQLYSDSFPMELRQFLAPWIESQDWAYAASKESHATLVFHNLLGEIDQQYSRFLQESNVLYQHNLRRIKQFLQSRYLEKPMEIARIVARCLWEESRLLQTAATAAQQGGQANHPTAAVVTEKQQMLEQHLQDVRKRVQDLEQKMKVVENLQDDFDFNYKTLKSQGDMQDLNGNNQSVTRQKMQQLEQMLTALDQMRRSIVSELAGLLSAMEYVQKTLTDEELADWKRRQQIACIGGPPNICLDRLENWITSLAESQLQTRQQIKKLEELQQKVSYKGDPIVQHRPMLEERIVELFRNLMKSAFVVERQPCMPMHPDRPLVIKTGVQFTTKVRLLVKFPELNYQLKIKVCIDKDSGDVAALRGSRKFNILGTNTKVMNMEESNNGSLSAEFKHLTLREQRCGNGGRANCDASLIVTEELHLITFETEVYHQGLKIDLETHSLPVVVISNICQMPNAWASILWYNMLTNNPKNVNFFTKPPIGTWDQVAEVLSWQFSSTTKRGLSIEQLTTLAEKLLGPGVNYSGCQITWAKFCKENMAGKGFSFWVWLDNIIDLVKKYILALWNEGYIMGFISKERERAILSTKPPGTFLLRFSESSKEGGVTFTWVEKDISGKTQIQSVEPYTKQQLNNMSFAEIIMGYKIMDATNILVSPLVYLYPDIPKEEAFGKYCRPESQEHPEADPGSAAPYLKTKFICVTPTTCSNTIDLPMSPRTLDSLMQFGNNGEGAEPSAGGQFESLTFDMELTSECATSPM
c-Myc SMM – binds human c-Myc on microarray; 1.5% of 17,000 active; AID 624141; P01106; calls only; small molecule microarray, His-c-Myc binding, anti-His fluorescence;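 active means spot fluorescence over background with P-value below 7% in all four replicate spots, showing protein binding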
mut p53 SMM – binders of human mutant p53. 0.4% of 17,000 active. AID 624136. calls only. small molecule microarray binding, anti-GST fluorescence;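 active means compounds whose four printed spots each glow above background more than chance allows, each with a p-value under 7%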
Numbers stand for hits; . = inactive; / = not tested or not shown; + = active, no number.

SMILES	NFkB binder	mut p53 react	STAT3 binder	c-Myc SMM	mut p53 SMM
C[C@@H]1O[C@@H](O[C@H]2[C@H](O[C@H]3[C@H](O[C@H]4CC[C@@]5(C)C(CC[C@]6(C)C5CC=C5[C@@H]7CC(C)(C)C[C@@H](O)[C@]7(C)CC[C@]56C)[C@@]4(C)CO)O[C@H](C(=O)O)[C@@H](O)[C@@H]3O)OC[C@H](O)[C@@H]2O)[C@H](O)[C@H](O)[C@H]1O (some centres undefined)	.	.	.	+	+
CC(C)CNC(=O)C(=O)NCc1ccccn1	.	.	.	.	.
COc1cccc(OCCCCSc2ncccn2)c1	/	.	/	/	/
Cc1cc(=O)[nH]c(SCCOc2cccc(Oc3ccccc3)c2)n1	/	.	/	/	/
Cc1sc2nc(-c3ccccc3O)[nH]c(=O)c2c1C	/	.	/	/	/
CC(C)=CCN(C(=O)C#Cc1ccccc1)[C@H](CO)c1ccccc1	+	/	.	.	.
O=C(C[C@H]1C[C@@H]2c3cc(NC(=O)NC4CCCCC4)ccc3O[C@@H]2[C@@H](CO)O1)NCc1ccncc1	/	.	/	/	/
O=C(O)CNS(=O)(=O)c1cccc2nsnc12	/	.	/	/	/
COc1cc2c(cc1C(F)(F)F)N(C(=O)Nc1cc(F)cc(-c3cccnc3)c1)CC2	.	.	.	.	.
COc1ccc(CN(C)C[C@@H]2Oc3ccc(NC(=O)Nc4ccc5c(c4)OCO5)cc3CC(=O)N([C@H](C)CO)C[C@@H]2C)cc1	.	.	.	.	.
CC(C)(Sc1ccc(CCN(CCCCC2CCCCC2)C(=O)NC2CCCCC2)cc1)C(=O)O	+	.	.	.	.
Cc1nc(SCC(=O)c2ccccc2)c2sc3nc4c(cc3c2n1)COC(C)(C)C4	.	91	.	.	.
COc1ccc(S(=O)(=O)N(C)C[C@H]2Oc3ccc(NC(=O)Nc4cccc5ccccc45)cc3C(=O)N([C@H](C)CO)C[C@@H]2C)cc1	.	.	.	.	.
C[C@@H]1CCCCO[C@H](CN(C)C)[C@@H](C)CN([C@H](C)CO)C(=O)c2cc(NC(=O)c3ccccc3)ccc2O1	.	.	.	.	.
O=C(CS(=O)c1ccccc1[N+](=O)[O-])Nc1cccc(C(F)(F)F)c1 (centres undefined)	.	71	.	.	.
COc1ccc(-c2nc3ccccc3s2)cc1NC(=O)COc1ccc(C(C)C)cc1	/	.	/	/	/
C[C@@H]1CN([C@@H](C)CO)C(=O)c2cc(NC(=O)c3ccccc3)ccc2O[C@@H](C)CCCCO[C@H]1CN(C)CC1CCCCC1	.	/	.	+	.
CC(C)NC(=O)N(C)C[C@@H]1Oc2ncc(C#CC(C)(C)O)cc2C(=O)N([C@H](C)CO)C[C@@H]1C	.	.	.	.	.
C=CCOC(=O)[C@H]1[C@@H]2C(=O)O[C@@H](c3ccccc3)[C@@H](c3ccccc3)N2[C@@H](c2ccc(OCCOC(=O)[C@@H]3C[C@@H]4C(=O)N[C@@H](Cc5ccccc5)C(=O)N4[C@@H]3c3cccc(OCCO)c3)cc2)[C@]12C(=O)Nc1ccc(I)cc12	+	/	.	.	.
C[C@@H]1CN([C@H](C)CO)C(=O)c2cc(NC(=O)c3ccncc3)ccc2O[C@@H](C)CCCCO[C@@H]1CN(C)C(=O)Nc1cccc2ccccc12	.	.	+	.	.
Cn1ccc2cc3c(cc21)CCN3C(=O)Nc1cccnc1	.	69	.	.	.
COc1c(O)cc2oc(-c3ccc(O)cc3)cc(=O)c2c1O	.	58.5	.	.	.
O=C(c1cc2cc(Br)ccc2oc1=O)N1CCN(CCN2C(=O)c3cccc4cccc(c34)C2=O)CC1	/	65.4	/	/	/
C[C@@H]1CN([C@@H](C)CO)C(=O)c2cc(NC(=O)Nc3cccc4ccccc34)ccc2O[C@@H](C)CCCCO[C@@H]1CN(C)CC1CCCCC1	+	/	.	+	.
COc1ccccc1NC(=O)c1c(C)nc(Nc2nc3ccccc3o2)nc1C	.	.	.	.	.
SMILES	NFkB binder	mut p53 react	STAT3 binder	c-Myc SMM	mut p53 SMM
Cc1ccc(NC(=O)COc2ccccc2Cl)c([N+](=O)[O-])c1	/	60.4	/	/	/
Cc1ccc(S(=O)(=O)NC(C(=O)O)C(C)C)cc1 (centres undefined)	/	.	/	/	/
COc1ccc(C(=O)NCC(=O)Nc2cc(OC)ccc2OC)cc1	.	.	.	.	.
Cc1ccccc1NC(=O)C(=O)NCc1ccccn1	/	.	/	/	/
c1ccc(-c2nsc(NC3Cc4ccccc4C3)n2)cc1	/	109	/	/	/
C[C@@H]1CN([C@@H](C)CO)C(=O)Cc2cc(NC(=O)CCN3CCOCC3)ccc2O[C@H]1CN(C)Cc1ccc(-c2ccccc2)cc1	.	.	.	+	.
CC(C)NC(=O)N(C)C[C@@H]1OCCCC[C@@H](C)Oc2ccc(NC(=O)Nc3ccc(C(F)(F)F)cc3)cc2C(=O)N([C@@H](C)CO)C[C@@H]1C	.	.	.	.	.
O=C(Nc1ccccc1C(=O)NCc1ccco1)c1ccc(-c2ccccc2)cc1	/	58	/	/	/
CSc1ccc(C(Nc2ccccn2)c2cc(Cl)c3cccnc3c2O)cc1 (centres undefined)	/	.	/	/	/
C/C=C/c1cnc2c(c1)C(=O)N([C@@H](C)CO)C[C@H](C)[C@H](CN(C)C(=O)Nc1ccc(F)cc1)O2	/	.	/	/	/
COc1ccc(NC(=O)COc2ccccc2[N+](=O)[O-])cc1Cl	/	134.7	/	/	/
C=CCOC(=O)[C@H]1[C@@H]2C(=O)O[C@@H](c3ccccc3)[C@@H](c3ccccc3)N2[C@@H](c2ccc(OCCOC(=O)[C@@H]3C[C@@H]4C(=O)N5CCC[C@H]5C(=O)N4[C@@H]3c3cccc(OCCO)c3)cc2)[C@]12C(=O)Nc1ccc(I)cc12	+	/	.	.	.
C[C@@H]1CN([C@@H](C)CO)S(=O)(=O)c2ccc(C3=CCCCC3)cc2O[C@@H]1CN(C)C(=O)c1ccc(F)cc1	/	.	/	/	/
Cc1ccc(NC(=O)C(=O)NCc2ccccn2)cc1C	/	94	/	/	/
CC(C)(C)[C@@H]1C=C(C(=O)O)O[C@H](OCc2ccc(CO)cc2)C1	+	/	.	.	.
COc1ccccc1NC(=O)COc1ccc(CO)cc1Cl	/	164.5	/	/	/
C[C@@H]1CCCCO[C@H](CN(C)C(=O)Nc2ccccc2)[C@@H](C)CN([C@@H](C)CO)C(=O)c2cc(NC(=O)CCC(F)(F)F)ccc2O1	.	.	.	+	.
COc1cc(NC(=O)COc2cccc(C)c2C)ccc1-c1cc2ccccc2oc1=O	.	.	.	.	.
C/C=C(\C)C(=O)O[C@@H]1[C@@H](OC(C)=O)C2[C@@]3(C)CC[C@H](OC4CC(OC)C(OC5CC(OC)C(OC6CC(OC)C(OC7OC(C)C(OC8OC(CO)C(O)C(O)C8O)C(OC)C7O)C(C)O6)C(C)O5)C(C)O4)CC3=CC[C@@]2(O)[C@@]2(O)CC[C@H](C(C)=O)[C@@]12C (some centres undefined)	+	.	.	+	.
